Screens: PubChem, The Scripps Research Institute Molecular Screening Center
ULK1 inh: ULK1 kinase inhibitors, primary screen, biochemical, AlphaScreen | Serine/threonine-protein kinase ULK1 (Homo sapiens), O75385 | AlphaScreen Atg13 phosphorylation by ULK1, luminescence | inhibition, % at 5.96 µM | actives 1.9% (n = 30,000); in the data active = inhibition above about 43%;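 also: 0% = median of compound wells and 100% = no enzyme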
ASK1 inh: ASK1 kinase inhibitors, primary screen, biochemical, AlphaScreen | Mitogen-activated protein kinase kinase kinase 5 (Homo sapiens), Q99683 | AlphaScreen MKK6 phosphorylation by ASK1, luminescence | inhibition, % at 7.44 µM | actives 0.99% (n = 22,000); in the data active = inhibition above about 35%;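 also: 0% = median of compound wells and 100% = no enzyme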
Active calls of the source: *; · = no result given; ! = not active in a repeat. Compounds with a hit are over-represented: about 2.5% of the library has one in this group of screens.

SMILES	ULK1 inh	ASK1 inh
CC(=O)Nc1ccc(NC(=O)c2cccc(-c3ccc(C(=O)NC4CC4)cc3)c2)cc1	47*	9
c1cc(-n2cnc3c(NC4CC4)nc(NCCN4CCOCC4)nc32)cs1	-10	-2
COc1ccc(CCNc2nc(N3CCN(Cc4ccc5c(c4)OCO5)CC3)nc3c2ncn3-c2ccccc2)cc1	7	34
O=C(Nc1cc(-c2ccncc2)c[nH]c1=O)C1CCc2ccccc2C1 (configuration not stated)	-21	-10
CS(=O)(=O)c1cccc(CNc2cc(Nc3ccc(N4CCCC4=O)cc3)ncc2C(F)(F)F)c1	24	14
Cc1cnc(-c2ccc(C(=O)N3CCN(C)CC3)cc2)nc1NCc1ccccc1	-5	-7
Cc1ncn(-c2ccc(Nc3ncc(Br)c(-c4cnn(C)c4)n3)cc2)n1	85*	-68
Oc1cc(O)c2c(c1)O[C@H](c1ccc(O)c(O)c1)[C@@H](O)C2	53*	·
O=C(c1cccc(Nc2nccc(-c3ccc4nc(C5CC5)[nH]c(=O)c4c3)n2)c1)N1CCCC1	80*	-26
O=c1[nH]ccc2c(S(=O)(=O)N3CCCNCC3)cccc12	46*	-18
NC(=O)c1ccccc1Nc1cc(NC(=O)Cc2ccc(F)cc2)ncc1C(F)(F)F	31	10
NC(=O)c1ccc(-c2nc(C(=O)NCc3ccccc3)cs2)cc1	1	-4
CNC(=O)c1ncccc1Nc1cc(Nc2ccc3c(c2)CCC(=O)N3)ncc1C(F)(F)F	48*	-6
O=C1CCCN1CCCNc1nc(NCc2cccnc2)c2ncn(C3CCCCC3)c2n1	5	13
c1nc2nc(N3CCN(Cc4ccc5c(c4)OCO5)CC3)nc(Nc3ccc(N4CCOCC4)cc3)c2[nH]1	26	22
Cc1c(-c2cnn(C)c2)ccc2cnc(Nc3ccc(-n4cnc(N5CCOCC5)n4)cc3)nc12	60*	-66
c1ccc2c(Nc3nccc(Nc4ccc(N5CCOCC5)cc4)n3)nccc2c1	1	8
CC(C)(C)OC(=O)N1CCCC(Nc2ccc3[nH]ncc3c2)C1 (configuration not stated)	13	1
COc1cc2nc(Nc3ccc4ncccc4c3)nc(Nc3ccc(N4CCOCC4)cc3)c2cc1OC	2	10
NC(C(=O)N1CCC(C(=O)Nc2ccc3[nH]ncc3c2)C1)c1ccc(F)cc1 (configuration not stated)	6	0
c1cncc(Nc2nc(Nc3ccc(N4CCOCC4)cc3)c3ncn(-c4ccsc4)c3n2)c1	49*	29
Cn1cc(-c2cccc3nc(Nc4ccc(-n5cnc(N6CCOCC6)n5)cc4)ncc23)cn1	15	9
COc1nc(Nc2cc(OC)c(OC)c(OC)c2)nc(-c2c(C)nn(C)c2C)n1	-4	2
CN1CCN(c2ncn(-c3ccc(Nc4ncc(F)c(-c5cccc(N6CCOCC6)c5)n4)cc3)n2)CC1	-3	15
c1nc2nc(Nc3ccc(N4CCOCC4)cc3)nc(NC3CC3)c2[nH]1	56*	-12
SMILES	ULK1 inh	ASK1 inh
O=C(Cc1cn(-c2ccc(NCCCN3CCCC3=O)nn2)c2ccccc12)Nc1ccc(N2CCOCC2)cc1	47*	-1
COc1cc(C(=O)NS(=O)(=O)c2ccccc2C)ccc1Cc1cn(C)c2ccc(NC(=O)OC3CCCC3)cc12	65*	·
CC(=O)Nc1ccc(Nc2nc(Nc3ncccn3)nc3c2ncn3C(C)C)cc1	47*	3
COc1ccc(CCNc2ncnc3nc(-c4ccc(N5CCOCC5)nc4)[nH]c23)cc1	2	15
CCN(CC)C(=O)C1CCCN(c2nc(NCc3cccc(C(F)(F)F)c3)c3ncn(CCN4CCCC4=O)c3n2)C1 (configuration not stated)	-2	9
CS(=O)(=O)Nc1ccccc1-c1cnc2cccc(Nc3ccccn3)c2c1	8	-5
CCN(CC)CCCC(C)Nc1c2ccc(Cl)cc2nc2ccc(OC)cc12 (configuration not stated)	4	·
O=C(N/N=C\c1ccc(-c2ccc([N+](=O)[O-])cc2)o1)c1cnccn1	-3	·
CNC(=O)c1ccnc(Nc2cc(Nc3ccccc3C(=O)NC)c(C(F)(F)F)cn2)c1	87*	-6
CC(C)n1cnc2c(NCc3cccnc3)nc(N3CCCC3CO)nc21 (configuration not stated)	7	0
Cc1ccc(-c2ncn(-c3ccc(Nc4ncc5ccc(-c6cnn(C)c6)nc5n4)cc3)n2)cn1	6	11
CC(C)n1cnc2c(NCc3ccccc3)nc(NCc3cccnc3)nc21	2	-7
c1ccc(Nc2nc(Nc3ccc(-n4ccnc4)cc3)nc3nc[nH]c23)cc1	24	-9
CC(=O)c1cccc(-c2nc(NCc3cccnc3)c3[nH]cnc3n2)c1	54*	-1
O=c1[nH]c(C2CCc3ccccc3O2)nc2ccc(-c3cn[nH]c3)cc12 (configuration not stated)	22	26
COc1ccc(CCNc2nc(Nc3ccc(C(F)(F)F)cc3)nc3c2ncn3Cc2ccc(C(F)(F)F)cc2)cc1	-17	4
Cc1ccc(-c2cccc3cnc(Nc4cccc(C(=O)N5CCOCC5)c4)nc23)cn1	64*	6
COc1ccc(CCNc2nc(NCCCN3CCCC3=O)nc3c2ncn3C(C)C)cc1	5	-6
c1cn(-c2ccc(Nc3ncc4ccc(-c5cn[nH]c5)cc4n3)cc2)cn1	90*	25
CCN1CCN(c2ncn(-c3ccc(Nc4nccc(-c5cccc(N6CCOCC6)c5)n4)cc3)n2)CC1	-7	3
C[N+](C)(C)CCOC(c1ccccc1)c1ccccc1	82*	·
CCN(CC)c1nc(NCCc2ccc(OC)cc2)nc(Nc2cccc(N(C)C)c2)n1	2	17
CC(C)n1cnc2c(Nc3ccc(N4CCOCC4)cc3)nc(Nc3cccc(N(C)C)c3)nc21	20	35
CCOc1ccc(-c2cc(=O)c3cc(NC(=O)c4ccc(OC)c(OC)c4)ccc3o2)cc1	7	·
CCOC(=O)c1c(N)sc2c1CCN(CC)C2	5	·
SMILES	ULK1 inh	ASK1 inh
Cc1ncn(-c2ccc(Nc3ncc4cccc(-n5cccn5)c4n3)cc2)n1	45*	-23
c1cnc2ccc(Nc3nc4ncnc(Nc5ccc6c(c5)OCO6)c4[nH]3)cc2c1	7	25
N#Cc1cc(-c2ccnc(Nc3ccc(N4CCCCC4)cc3)n2)cc(N2CCOCC2)c1	-5	5
CCOC(COc1ccc(C(=O)c2ccccc2)cc1)OCC	8	·
Cn1cc(-c2ccc3cnc(Nc4ccc(-n5cnc(C(C)(C)C)n5)cc4)nc3c2)cn1	10	-3
O=C1OCCN1c1ccc(Nc2nccc(-c3cncc(N4CCOCC4)c3)n2)cc1	4	6
COc1cc(Nc2nc(NCc3cccnc3)nc3c2ncn3C(C)C)cc(OC)c1OC	28	11
CNC(=O)c1ccccc1Nc1cc(Nc2ccccn2)ncc1C(F)(F)F	89*	-1
CNC(=O)c1ccccc1Nc1cc(Nc2ccc(C(=O)N(C)C)cc2OC)ncc1C(F)(F)F	88*	1
CC(=O)Nc1ccc(Nc2nc(-c3ccc(C(N)=O)cc3)nc3c2ncn3C(C)C)cc1	75*	6
c1ccc2[nH]c(CNc3ncnc4nc(-c5csc6ccccc56)[nH]c34)nc2c1	-12	17
CCCNc1ncnc2c1nc(-c1cccs1)n2C(C)C	9	-10
O=C1NC(=O)C(=Cc2ccc(-c3ccc(Cl)cc3[N+](=O)[O-])o2)C(=O)N1	9	·
Cc1ncn(-c2ccc(Nc3ncc(Cl)c(-c4cnn(C)c4)n3)cc2)n1	66*	-78
Cc1ccc(-c2ccc(Nc3ncc4ccc(-c5cnn(C)c5)c(Cl)c4n3)cc2)cn1	44*	2
CNC(=O)c1ccccc1Nc1cc(Nc2ccc3[nH]nc(C4=CCNCC4)c3c2)ncc1C(F)(F)F	-20	-8
CC(=O)Nc1ccc(NC(=O)c2ccc3nc(NCCN4CCOCC4)sc3c2)cc1	6	-6
